# Rows were chosen to be rich in hits. Some 11% of all compounds tested hit in one or more screens of this group.
# HCV inhibitor – inhibitors of hepatitis C virus infection; Huh7.5.1 HCVcc-Cre infection, luciferase reporter, 44 h; Potency, µM (titrated, usually from 41.8 µM), for inactives: at the top dose activity change, negative = inhibition, hits mostly inhibitors; hit rate 3.4% among 340,000
#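 Cells seeded at 1,000/well and cultured 4 h, then compounds added followed by HCVcc-Cre virus (~0.5 moi). After 44 h further culture, luciferase substrate was added, plates held 15 min at room temperature, and luminescence read for 15 sec.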
# AMA1 RON2 block – inhibitors of Plasmodium falciparum AMA1-RON2 interaction. AlphaScreen AMA1-biotinylated RON2 peptide binding. Potency, µM (doses to about 58.2 µM), inactives show top-dose activity change, negative = inhibition, actives largely listed as inhibitors. hit rate 0.2% among 360,000. AID 720542;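 note: 0% = vehicle wells and -100% = peptide control; nearly all actives have a fitted effect of over 45% in size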
#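 AMA1 (3D7) with his tag at 25 nM final met compounds first, then biotinylated RON2 peptide at 25 nM; detection used donor plus acceptor beads, 10 µg/mL apiece, read by AlphaScreen after 30 min at room temperature.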
# Pf growth 48h – P. falciparum growth inhibition at 48 hours (one generation); P. falciparum luciferase growth in erythrocytes, 48 h; Potency, µM (highest dose often 28.7 µM), inactives show at the highest dose activity change, negative = inhibition, usual class: inhibitors; hit rate 5.9% among 310,000; AID 504832
#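 Compounds are pin-transferred into medium, infected erythrocytes (2% hematocrit, 0.1% parasitemia final) are added, and plates sit one parasite generation at 37 C in 5% CO2. Detection reagent is then added and luminescence measured.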
# Pf growth 96h – P. falciparum growth inhibition at 96 hours | P. falciparum luciferase reporter growth, 96 h | Potency, µM (titrated, usually from 28.7 µM), for inactives: at the top dose activity change, negative = inhibition, usual class: inhibitors | hit rate 6.9% among 320,000
#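 Two parasite generations (96 h, 37 C, 5% CO2) of compound exposure in infected erythrocytes (0.05% parasitemia, 2% hematocrit). Luciferase-reporter P. falciparum; decreased luminescence indicates inhibited growth, aimed at apicoplast-acting delayed death.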
# * hit, by the source's call; ? = inconclusive; nt = not tested or not shown; [ ] = remark or other dose. Calls come from the whole dose curve; as a rule, active = well fitted curve in the direction sought with a large enough effect; inconclusive = small, poorly fitted or top-dose-only effect, or another doubt; inactive = no such curve, though single readings can be large; an effect the other way counts as inactive or inconclusive. Unless noted, % is set by controls: 0 for no effect and ±100 for the full control effect; potency is the fitted concentration of half-maximal effect.
SMILES,HCV inhibitor,AMA1 RON2 block,Pf growth 48h,Pf growth 96h
COc1ccc(S(=O)(=O)N(C)c2ccc(C(=O)N3CCCC3)cc2)cc1,-19%,16%,0%,?
O=C(c1cccc(C(=O)N2CCN(c3ccccc3F)CC2)c1)N1CCN(c2ccccc2F)CC1,13%,31%,13µM*,0%
Cc1ccccc1NC(=O)c1ccc(F)c(S(=O)(=O)NCC2CCCO2)c1 (stereo not given),-12%,15%,2%,24%
COc1cccc(CNC(=O)CSc2nc(=O)n(Cc3ccncc3)c3c2CCC3)c1,-19%,19%,10µM*,?
Cc1cnc(NC(=O)c2cccc(S(=O)(=O)N3CCOCC3)c2)s1,9%,60%,18%,?
CCOc1ccc(CC(=O)Nc2c(C(N)=O)oc3ccccc23)cc1OCC,-4%,1%,?,12µM*
CCOC(=O)c1c(NC(C)=O)sc2c(OCC(O)CNC(C)(C)C)c(Br)ccc12 (stereo not given),4.5µM*,-4%,68%,16%
COc1cc(C)c(N)cc1C(C)C,4%,-17%,4%,nt
COc1cc(/C=C/C(=O)OCC(=O)N2c3ccccc3NC(=O)C2(C)C)cc(OC)c1OC,?,0%,?,?
CC(=O)c1ccc(N2CCN(c3ncccn3)CC2)cc1,-7%,2%,80%,70%
CCN(CC)Cc1c(C(=O)N/N=C/c2ccccn2)nnn1-c1nonc1N,6%,100%,-4%,24%
O=C(c1cccnc1)N1CCC(Oc2ccc(C(=O)N3CCCC(O)C3)cc2)CC1 (stereo not given),11%,5%,0%,?
Cc1ccc(-c2csc3ncnc(N4CCN(C(=O)c5ccccc5)CC4)c23)cc1,?,-1%,8.3µM*,nt
CNC(=S)N(Cc1cc2ccc(OC)cc2[nH]c1=O)CC1CCCO1 (stereo not given),-29%,-9%,-23%,13µM*
Cc1cc(C)n(-c2ccc(N3CCOCC3)nn2)n1,5%,1%,72%,39%
CN(C)Cc1c(C(=O)N/N=C/c2cccs2)nnn1-c1nonc1N,28%,-9%,11%,5%
CCOc1ccc(NC(=O)C2CCN(S(C)(=O)=O)CC2)cc1,-4%,22%,-5%,12µM*
CC(=O)c1cc(F)c(N2CCN(C(=O)COc3ccccc3F)CC2)cc1C,?,10%,15µM*,467%
CC(C(=O)NC(=O)NC1CCCCC1)N1CCN(c2ccc(O)cc2)CC1 (stereo not given),10%,-4%[11.6 µM],?,17µM*
Cc1ccc(C(=O)Oc2ccc(Cl)c3cccnc23)cc1[N+](=O)[O-],-1%,-19%,13µM*,?
CCn1c(=O)c2c(O)cc(=O)oc2c2ccccc21,5%,-9%,5%,-2%
CCOC(=O)C1CCN(S(=O)(=O)c2cc(Br)cc3c2N(C(C)=O)C(C)C3)CC1 (stereo not given),-1%,6%,8.3µM*,?
Cc1cc(=O)c2cc(Br)ccc2n1CC(=O)NCc1ccccc1,13µM*,-12%,-12%,?
Cc1ccc(C(=O)OCC(=O)NNC(=O)c2ccc([N+](=O)[O-])cc2)o1,19%,83%,15%,-22%
COc1ccc(C(CC(=O)c2ccc(C)cc2)Nc2ccc([N+](=O)[O-])cc2)cc1 (stereo not given),13µM*,-23%,36%,?
SMILES,HCV inhibitor,AMA1 RON2 block,Pf growth 48h,Pf growth 96h
CC(C)Cn1c(N)c(C(=O)COC(=O)c2cc3ccccc3cc2O)c(=O)n(C)c1=O,?,-2%,nt,nt
CCOC(=O)C1CCN(C(=O)COC(=O)CNC(=O)c2ccc(OC)cc2)CC1,5%,-5%,?,13%
Cc1cc(C)c(C#N)c(OCC(=O)c2ccc(Br)cc2)n1,?,40%,?,4.7µM*
O=C(NNC(=O)c1ccc(Cl)c(Cl)c1)c1cccnc1,22%,64%,38%,36%
COc1ccccc1NC(=S)NC1CCCC1,-13%,-1%,nt,nt
O=C(CSc1nnc2c(n1)[nH]c1ccc(F)cc12)NCc1ccc(F)cc1,22%,4%,15%,?
Cc1ccc(N(C(=O)Cn2nnc(-c3ccc(F)cc3)n2)C(CC(C)C)C(=O)NCC2CCCO2)cc1 (stereo not given),-9%,-25%,13µM*,?
COc1nc(NCCC2=CCCCC2)nc(OC)n1,-4%,?,10µM*,?
CCN(CC)c1ccc2nc3ccc(N)cc3[n+](-c3ccccc3)c2c1,5µM*,20µM*,0.29µM*,?
CC1=NOC(=O)/C1=C\c1ccc(-c2ccc(Cl)c(C(=O)O)c2)o1,32%,-2%,3%,?
O=C(NC1CCN(C(=S)NCc2ccco2)CC1)c1cccc(F)c1,5%,-1%,8%,18%
O=C(N/N=C/c1ccc[nH]1)c1ccccc1OCc1ccc(F)cc1,-22%,8%,-5%,-10%
CCCC[n+]1ccn(-c2nc3ccccc3nc2[N-]S(=O)(=O)c2ccccc2)c1,13%,32%,nt,15µM*
CCC(CC)C(=O)c1c[nH]c(C(=O)NCCc2ccccn2)c1,6%,5%,-1%,?
NCCNC[C@@H]1COC2(CCCCCCCCCCC2)O1,-3%,63%,8.3µM*,7.4µM*
O=C(Cn1c(CO)nc2ccccc21)NCc1ccc2c(c1)OCO2,?,0%,0%,4%
C=C(C)n1c(=O)[nH]c2ccccc21,2%,-11%,10%,nt
O=C(CSc1nccn(-c2ccc(Br)cc2)c1=O)NCc1ccccc1,6%,-7%,13µM*,?
COC(=O)[C@@]1(Cc2ccc(F)cc2)[C@H]2c3cc(C(=O)N4CCCC4)n(CCO)c3C[C@H]2CN1C(=O)c1ccccc1,?,-4%,3.7µM*,6.6µM*
CC(C(=O)Nc1cc([N+](=O)[O-])ccc1Cl)N1CCN(c2ccc(O)cc2)CC1 (stereo not given),?,-1%[2.32 µM],-27%,13µM*
CN1CCC(Oc2ccccc2Sc2ccccc2)CC1,?,-28%,?,13µM*
CCc1cccc(C)c1NC(=O)CCCN1C(=O)CN(C)C1=O,31%,1%[11.6 µM],-17%,-25%
N#C/C(=C\c1ccc(O)c(O)c1)C(=O)Nc1cccc2ncccc12,-5%,-13%,?,-5%
O=C(c1noc2c1CCCCC2)N1CCN(C(c2ccccc2)c2ccccc2)CC1,?,5%,nt,nt
CCOC(=O)C(=CNc1ccc(NC2=NCC(C)S2)cc1)C(=O)OCC (stereo not given),?,-5%,9.3µM*,0%
